The text below walks through data of PubChem BioAssay (EPA / NIEHS).

What all share (details): mRNA level, 48 h; actives raise or lower the signal
Read-out in assay [1]: Glutamate-cysteine ligase catalytic (GCLC), GCLC (gene 2729)
The assay can be described thus: LTEA_HepaRG_GCLC: Life Technologies and Expression Analysis (LTEA) Assay for Glutamate-cysteine ligase catalytic (GCLC) using HepaRG (AID 2283498). Summed up: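 Read-out is GCLC transcript level by Fluidigm-based TaqMan qRT-PCR, normalized to three housekeeping genes and fitted in both directions relative to 0.5% DMSO. Human HepaRG cells received chemicals for 48 h, up to 100 uM.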

Read-out in assay [2]: growth arrest and DNA damage 45 (GADD45G), GADD45G (gene 10912)
The assay can be described thus: LTEA_HepaRG_GADD45G: Life Technologies and Expression Analysis (LTEA) Assay for growth arrest and DNA damage 45 (GADD45G) using HepaRG (AID 2283499). Summed up:
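GADD45G transcript level by qRT-PCR (housekeeping-normalized: ACTB, GAPDH, POLR2A) after 48 h chemical treatment of a single HepaRG lot in serum-free induction medium; eight-point half-log series up to 100 uM in 0.5% DMSO, duplicates, up- or down-regulation scored.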

Read-out in assay [3]: Glutamate-cysteine ligase regulatory (GCLM), GCLM (gene 2730)
In words: LTEA_HepaRG_GCLM: Life Technologies and Expression Analysis (LTEA) Assay for Glutamate-cysteine ligase regulatory (GCLM) using HepaRG (AID 2283500). In a few lines: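 Differentiated HepaRG cells exposed 48 h in serum-free induction medium to eight half-log concentrations up to 100 uM (0.5% DMSO). GCLM mRNA by TaqMan qRT-PCR, normalized to ACTB, GAPDH and POLR2A; bidirectional fit versus DMSO.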

Read-out in assay [4]: Glutathione S-transferase M3 (GSTM3), GSTM3 (gene 2947)
The assay can be described thus: LTEA_HepaRG_GSTM3: Life Technologies and Expression Analysis (LTEA) Assay for Glutathione S-transferase M3 (GSTM3) using HepaRG (AID 2283501). In a few lines:
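GSTM3 transcript levels came from Fluidigm TaqMan qRT-PCR normalized to three housekeeping genes, fitted in both directions against DMSO. HepaRG cultures received chemicals for 48 h in serum-free induction medium (0.5% DMSO), 8 half-log concentrations up to 100 uM, duplicate.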

Read-out in assay [5]: Heat shock 70 kDa protein 1 (HSPA1A), gene 3303
The assay can be described thus: LTEA_HepaRG_HSPA1A: Life Technologies and Expression Analysis (LTEA) Assay for Heat shock 70 kDa protein 1 (HSPA1A) using HepaRG (AID 2283502). Summed up: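 Human HepaRG cells in serum-free induction medium were exposed in duplicate for 48 h to 8 half-log concentrations, highest 100 uM, in 0.5% DMSO. HSPA1A mRNA read by TaqMan qRT-PCR, normalized to ACTB, GAPDH, POLR2A, fitted bidirectionally against DMSO.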

Read-out in assay [6]: Hypoxia-inducible factor 1-alpha (Homo sapiens) (UniProt Q16665)
In words: LTEA_HepaRG_HIF1A: Life Technologies and Expression Analysis (LTEA) Assay for Hypoxia-inducible factor 1 (HIF1A) Trancription factor using HepaRG (AID 2283503). Summed up: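 Differentiated HepaRG cells in serum-free induction medium exposed 48 h, in duplicate, to 8-point half-log series from 100 uM in 0.5% DMSO. HIF1A mRNA measured by TaqMan qRT-PCR, normalized to ACTB/GAPDH/POLR2A, fitted bidirectionally versus DMSO.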

Read-out in assay [7]: 3-Hydroxy-3-Methylglutaryl-CoA Synthase 2 (HMGCS2), HMGCS2 (gene 3158)
In words: LTEA_HepaRG_HMGCS2: Life Technologies and Expression Analysis (LTEA) Assay for 3-Hydroxy-3-Methylglutaryl-CoA Synthase 2 (HMGCS2) using HepaRG (AID 2283504). Summed up:
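Readout is HMGCS2 transcript by qRT-PCR, housekeeping-normalised (ACTB/GAPDH/POLR2A) and fitted bidirectionally against 0.5% DMSO. Differentiated HepaRG cells received chemicals 48 h, duplicate wells, eight half-log concentrations topping at 100 uM.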

Read-out in the next assay: HGF (gene 3082)
The assay can be described thus: LTEA_HepaRG_HGF: Life Technologies and Expression Analysis (LTEA) Assay for Hepatocyte Growth Facto (HGF) using HepaRG (AID 2283505). In a few lines:
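HGF transcript was quantified by TaqMan qRT-PCR against three housekeeping genes after 48 h treatment of HepaRG cells. Exposure ran in duplicate over eight half-log steps topping at 100 uM in 0.5% DMSO vehicle.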

Read-out in assay [8]: Insulin Like Growth Factor 1 (IGF1), IGF1 (gene 3479)
The assay can be described thus: LTEA_HepaRG_IGF1: Life Technologies and Expression Analysis (LTEA) Assay for Insulin Like Growth Factor 1 (IGF1) using HepaRG (AID 2283506). Summed up:
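Differentiated HepaRG cells in serum-free induction medium, exposed 48 h in duplicate to 8 half-log concentrations up to 100 uM in 0.5% DMSO. IGF1 mRNA by Fluidigm qRT-PCR, normalised to ACTB, GAPDH and POLR2A.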

Read-out in assay [9]: Intercellular Adhesion Molecule 1 (ICAM1), ICAM1 (gene 3383)
In words: LTEA_HepaRG_ICAM1: Life Technologies and Expression Analysis (LTEA) Assay for Intercellular Adhesion Molecule 1 (ICAM1) using HepaRG (AID 2283507). Summed up: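 ICAM1 transcript levels measured by qRT-PCR, normalized to three housekeeping genes (ACTB, GAPDH, POLR2A), after 48 h chemical exposure of HepaRG cells. Duplicate eight-point half-log series from 100 uM in 0.5% DMSO; gain or loss fitted against vehicle.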

Read-out in assay [10]: Insulin-like growth factor-binding protein 1 (IGFBP1), IGFBP1 (gene 3484)
In words: LTEA_HepaRG_IGFBP1: Life Technologies and Expression Analysis (LTEA) Assay for Insulin-like growth factor-binding protein 1 (IGFBP1) using HepaRG (AID 2283508). Summed up:
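Read-out is qRT-PCR transcript level normalized to three housekeeping genes, fitted in both directions against 0.5% DMSO. Differentiated HepaRG cells received eight half-log concentrations (top 100 uM) in duplicate for 48 h in serum-free induction medium.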

Read-out in assay [11]: Interleukin 6 (IL6), IL6 (gene 3569)
In words: LTEA_HepaRG_IL6: Life Technologies and Expression Analysis (LTEA) Assay for Interleukin 6 (IL6) using HepaRG (AID 2283509). Summed up: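 HepaRG, ~100,000 cells/well, 48 h pre-culture; serum-free induction medium; cmpd 8-pt half-log from 100 uM, 0.5% DMSO, duplicate, 48 h. Lysis in RLT, TaqMan qRT-PCR; gain or loss vs DMSO.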

Read-out in assay [12]: Potassium channel subfamily K member 1 (KCNK1), KCNK1 (gene 3775)
In words: LTEA_HepaRG_KCNK1: Life Technologies and Expression Analysis (LTEA) Assay for Potassium channel subfamily K member 1 (KCNK1) using HepaRG (AID 2283511). Summed up: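 Gain or loss of KCNK1 mRNA is the read-out, quantified by qRT-PCR against three housekeeping genes after 48 h chemical treatment of human HepaRG liver cells. Concentrations ran from 100 uM downward in half-log steps, vehicle 0.5% DMSO.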

Read-out in assay [13]: Keratin 19 (KRT19), KRT19 (gene 3880)
In words: LTEA_HepaRG_KRT19: Life Technologies and Expression Analysis (LTEA) Assay for Keratin 19 (KRT19) using HepaRG (AID 2283512). Summed up:
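KRT19 transcript measured by TaqMan qRT-PCR, referenced to three housekeeping genes, after HepaRG cells received test chemicals for 48 h. Eight half-log concentrations, top 100 uM, 0.5% DMSO vehicle; increases and decreases both fitted.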

Read-out in assay [14]: JUN Transcription Factor, JUN (gene 3725)
In words: LTEA_HepaRG_JUN: Life Technologies and Expression Analysis (LTEA) Assay for JUN Transcription Factor using HepaRG (AID 2283513). Summed up:
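HepaRG cells, 48 h post-plating, exposed 48 h in serum-free induction medium to 8-point half-log series (top 100 uM, 0.5% DMSO), duplicate; mRNA by qRT-PCR (TaqMan, Fluidigm), normalized to ACTB/GAPDH/POLR2A; bidirectional fit vs DMSO.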

Read-out in assay [15]: Lipase C (LIPC), LIPC (gene 3990)
The assay can be described thus: LTEA_HepaRG_LIPC: Life Technologies and Expression Analysis (LTEA) Assay for Lipase C (LIPC) using HepaRG (AID 2283514). Summed up:
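Read-out is LIPC transcript level by TaqMan qRT-PCR, normalized to three housekeeping genes, after 48 h chemical treatment of human HepaRG liver cells. Curves span eight concentrations topping at 100 uM; activity in either direction scored relative to 0.5% DMSO.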

Read-out in assay [16]: Lipoprotein lipase (LPL), LPL (gene 4023)
In words: LTEA_HepaRG_LPL: Life Technologies and Expression Analysis (LTEA) Assay for Lipoprotein lipase (LPL) using HepaRG (AID 2283515). In a few lines:
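Read-out is LPL transcript level by qRT-PCR, normalized to three housekeeping genes and fitted bidirectionally against the DMSO control. Human HepaRG cells received chemicals for 48 h at up to 100 uM.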

Read-out in assay [17]: MicroRNA 122 (MIR122), gene 406906
In words: LTEA_HepaRG_MIR122: Life Technologies and Expression Analysis (LTEA) Assay for MicroRNA 122 (MIR122) using HepaRG (AID 2283516). Note: the transcript read is the microRNA miR-122. Summed up:
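Differentiated human HepaRG cells in serum-free induction medium exposed 48 h to 8 half-log concentrations from 100 uM in 0.5% DMSO, duplicate. MIR122 quantified by Fluidigm TaqMan qRT-PCR, normalised to ACTB, GAPDH, POLR2A; fold change fitted bidirectionally versus DMSO.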

Read-out in assay [18]: matrix metalloproteinase-10 (MMP10), MMP10 (gene 4319)
The assay can be described thus: LTEA_HepaRG_MMP10: Life Technologies and Expression Analysis (LTEA) Assay for matrix metalloproteinase-10 (MMP10) using HepaRG (AID 2283517). In a few lines:
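Gain or loss of MMP10 mRNA is fitted relative to the 0.5% DMSO vehicle. The human hepatic line HepaRG receives a 48-hour serum-free exposure, in duplicate, with a maximum concentration of 100 uM.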

The structures appear in SMILES notation. Activity calls are given as the source filed them. Rule for the calls: active = hit-call score of the fitted dose curve at least 0.9, where 1 is the maximum; inactive = score below 0.9.

Sequence of Hypoxia-inducible factor 1-alpha (Homo sapiens) (Q16665 whole entry, looked up): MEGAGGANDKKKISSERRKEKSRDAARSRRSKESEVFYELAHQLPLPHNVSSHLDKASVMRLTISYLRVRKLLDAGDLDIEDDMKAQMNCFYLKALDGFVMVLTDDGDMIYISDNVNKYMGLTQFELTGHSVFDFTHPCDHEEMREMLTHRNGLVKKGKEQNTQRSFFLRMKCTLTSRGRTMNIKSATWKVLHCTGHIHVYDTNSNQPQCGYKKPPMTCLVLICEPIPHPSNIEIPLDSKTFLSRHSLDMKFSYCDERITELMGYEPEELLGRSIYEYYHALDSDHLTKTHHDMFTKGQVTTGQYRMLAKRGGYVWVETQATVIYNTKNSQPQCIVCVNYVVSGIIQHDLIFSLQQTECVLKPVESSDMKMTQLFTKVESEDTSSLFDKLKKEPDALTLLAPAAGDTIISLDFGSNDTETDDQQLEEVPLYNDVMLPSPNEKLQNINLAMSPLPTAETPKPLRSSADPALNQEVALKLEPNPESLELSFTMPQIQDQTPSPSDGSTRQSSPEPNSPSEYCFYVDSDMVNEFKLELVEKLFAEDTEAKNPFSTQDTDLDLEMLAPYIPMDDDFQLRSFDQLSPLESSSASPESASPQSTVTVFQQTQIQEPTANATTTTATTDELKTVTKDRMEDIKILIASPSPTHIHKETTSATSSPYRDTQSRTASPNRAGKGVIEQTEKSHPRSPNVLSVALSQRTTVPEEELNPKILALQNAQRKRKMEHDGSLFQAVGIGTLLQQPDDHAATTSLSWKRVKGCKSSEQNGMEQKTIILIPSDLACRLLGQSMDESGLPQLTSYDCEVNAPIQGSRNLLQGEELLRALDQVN

In the case of `c1ccc2cc3ccccc3cc2c1`, the compound was classed as inactive in assay [1], in assay [2], in assay [3], in assay [4], in assay [5] and in assay [6]. Besides, the compound was classed as inactive (in assay [7]; in the assay with HGF (gene 3082); in [8]; in assay [9]; in assay [10]; in assay [11]). The compound was called inactive in assay [12], in [13], in assay [14], in assay [15], in assay [16] and in assay [17].
Consider `NC(=O)N1c2ccccc2C=Cc2ccccc21`, for which the compound was classed as inactive in [1], in assay [2], in assay [3], in [4], in assay [5] and in [6]. Moreover, the call (in [7]; with HGF (gene 3082); in assay [8]; in assay [9]; in assay [10]; in assay [11]) was inactive. In addition, the result in [12], in assay [13], in assay [14], in assay [15], in assay [16] and in assay [17] was inactive.
Regarding `COc1cc2c(c(OC)c1OC)-c1ccc(OC)c(=O)cc1[C@@H](NC(C)=O)CC2`, the AC50 (usually the concentration at which the activity in the assay is half-maximal) in assay [1] is 88.1 nM (active); in [2], 84.6 nM (active); in assay [6], 113 nM (active); in assay [7], 286 nM (active); in [8], 123 nM (active); in [10] it was 584 nM (active). Besides, the AC50 in [11] is 144 nM (active); in assay [15], 301 nM (active); in assay [16] it was 96 nM (active); in assay [17] it was 113 nM (active). The call (in assay [3]; in assay [4]; in assay [5]; in the assay with HGF (gene 3082); in assay [9]; in assay [12]) was inactive. In [14], the outcome was inactive.
With `CCCOc1ccc(S(=O)(=O)N2CCN(CC)CC2)cc1-c1nc2c(CC)n(Cc3ccccn3)nc2c(=O)[nH]1`, the call (in assay [1]; in assay [3]; in assay [4]; in [6]; in assay [7]; in the assay with HGF (gene 3082)) was inactive. Also, the result in assay [9], in [11], in assay [12], in [14], in assay [15] and in assay [17] was inactive. For the same compound, the compound was classed as inactive in [18]. The AC50 in assay [2] was 77900 nM (active); in assay [5], 25300 nM (active); in [8] it was 14500 nM (active); in [10], 68300 nM (active); in assay [16], 56700 nM (active).
